# According to the supplement of paper PMC7695840:
# Where a name gives a salt, the structure may show the parent alone.
# Test system: Staphylococcus aureus MW2 delta-mecA (mecA-)
# Experiment: normalized GFP fluorescence (growth of mecA- strain) (fraction of control range); higher = more growth of mecA- strain
# Conditions: compound concentration: 150 uM; cefoxitin: subinhibitory; fluorescent label: GFP
# Outline: (§1)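 Pre-induced S. aureus MW2 cells carrying the gene (DsRed) and deletion cells lacking it (GFP) were combined 1:1 in LB containing a subinhibitory antibiotic dose set each day, then dispensed at 5 µL/well onto 150 μM compound (1.5% DMSO) in 1536-well plates as a single replicate. After 20 h at 37 °C and 90% humidity without shaking, DsRed (540/590) and GFP (485/520) were read. Each channel was scaled per plate between the medians of the single-strain controls, and plates with high untreated ratios and rows with DsRed/GFP >10 were excluded.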
row,SMILES,normalized GFP fluorescence
1,NS(=O)(=O)c1cc2c(cc1Cl)NC(C(Cl)Cl)NS2(=O)=O (stereo not drawn),0.381
2,COC(c1ccccc1)(c1ccccc1)[C@H](Oc1nc(C)cc(C)n1)C(=O)O [Ambrisentan],0.466
3,COc1cc2nccc(Oc3ccc(NC(=O)C4(C(=O)Nc5ccc(F)cc5)CC4)cc3)c2cc1OC [Cabozantinib malate],0.367
4,Cc1ncc([N+](=O)[O-])n1CC(O)CCl (stereo not drawn),0.488
5,C[C@]12CCC(=O)C=C1CC[C@@H]1[C@@H]2[C@@H](O)C[C@@]2(C)[C@H]1CC[C@]2(O)C(=O)CO,0.268
6,CC1CCC(NC(=O)N(CCCl)N=O)CC1 (stereo not drawn),0.55
7,Clc1cccc(Cl)c1NC1=NCCN1,0.205
8,CC(C)NCC(O)COc1cccc2ccccc12 (stereo not drawn),0.142
9,CN1CCCCC1CCN1c2ccccc2Sc2ccc([S+](C)[O-])cc21 (stereo not drawn),0.265
10,Cc1c2oc3c(C)ccc(C(=O)N[C@@H]4C(=O)N[C@H](C(C)C)C(=O)N5CCC[C@H]5C(=O)N(C)CC(=O)N(C)[C@@H](C(C)C)C(=O)O[C@@H]4C)c3nc-2c(C(=O)N[C@@H]2C(=O)N[C@H](C(C)C)C(=O)N3CCC[C@H]3C(=O)N(C)CC(=O)N(C)[C@@H](C(C)C)C(=O)O[C@@H]2C)c(N)c1=O,-0.00268
11,CCc1ccc(CCOc2ccc(CC3SC(=O)NC3=O)cc2)nc1 (stereo not drawn),0.499
12,S=P(N1CC1)(N1CC1)N1CC1,0.213
13,OC(CCN1CCCCC1)(c1ccccc1)C1CC2C=CC1C2 (stereo not drawn) [Biperiden hydrochloride],0.119
14,Cc1ncc(C[n+]2csc(CCO)c2C)c(N)n1,0.111
15,Cn1cnc([N+](=O)[O-])c1Sc1ncnc2[nH]cnc12,0.269
16,CN1C2CCCC1CC(NC(=O)c1nn(C)c3ccccc13)C2 (stereo not drawn),0.718
17,Nc1ccc(C(=O)NCC(=O)O)cc1,0.297
18,CN(C)CCC[C@@]1(c2ccc(F)cc2)OCc2cc(C#N)ccc21,0.12
19,S=c1[nH]cnc2nc[nH]c12,0.195
20,CN(C)CCOC(C)(c1ccccc1)c1ccccn1 (stereo not drawn),0.411

row,SMILES,normalized GFP fluorescence
1,CO[C@@]1(NC(=O)CSCC#N)C(=O)N2C(C(=O)O)=C(CSc3nnnn3C)CS[C@@H]21,0.268
2,O=C(O)CCC(=O)Nc1ccc(S(=O)(=O)Nc2nccs2)cc1,0.332
3,CC(C)(C)NCC(O)c1ccc(O)c(CO)c1 (stereo not drawn) [Salbutamol sulfate (Albuterol)],0.318
4,Cc1cn(-c2cc(NC(=O)c3ccc(C)c(Nc4nccc(-c5cccnc5)n4)c3)cc(C(F)(F)F)c2)cn1 [Nilotinib (AMN-107)],0.547
5,CC(=O)O[C@H]1C[C@@H]2CC[C@@H]3[C@H](CC[C@@]4(C)[C@H]3C[C@H]([N+]3(C)CCCCC3)[C@@H]4OC(C)=O)[C@@]2(C)C[C@@H]1N1CCCCC1,0.425
6,"Cc1cn([C@@H]2C[C@@H](O)[C@H](CO)O2)c(=O)[nH]c1=O [Telbivudine (Sebivo, Tyzeka)]",0.205
7,CC[C@@H]1C(=O)OC[C@@H]1Cc1cncn1C,0.483
8,COC(=O)C1=C(C)NC(C)=C(C(=O)OC)C1c1ccccc1[N+](=O)[O-],0.0465
9,CCCCC1C(=O)N(c2ccccc2)N(c2ccc(O)cc2)C1=O (stereo not drawn),-0.0111
10,CC(C)CN(C[C@@H](O)[C@H](Cc1ccccc1)NC(=O)O[C@H]1CCOC1)S(=O)(=O)c1ccc(N)cc1 [Amprenavir (Agenerase)],0.174
11,C[n+]1ccccc1C=NO,0.166
12,CC(C)(C(=O)O)c1ccc(C(O)CCCN2CCC(C(O)(c3ccccc3)c3ccccc3)CC2)cc1 (stereo not drawn),0.393
13,CCCC(=O)Nc1ccc(OCC(O)CNC(C)C)c(C(C)=O)c1 (stereo not drawn),0.332
14,C=C1CC[C@H](O)C/C1=C/C=C1\CCC[C@]2(C)[C@@H]([C@H](C)CCCC(C)(C)O)CC[C@@H]12 [Calcifediol],-0.0113
15,O=C(Oc1ccccc1C(=O)O)c1ccccc1O,0.297
16,Nc1cc(N2CCCCC2)nc(N)[n+]1[O-],0.524
17,COC(=O)N[C@H](C(=O)N1CCC[C@H]1c1ncc(-c2ccc(-c3ccc(-c4cnc([C@@H]5CCCN5C(=O)[C@@H](NC(=O)OC)C(C)C)[nH]4)cc3)cc2)[nH]1)C(C)C,0.242
18,CN1CCc2cccc3c2[C@H]1Cc1ccc(O)c(O)c1-3,0.463
19,Cc1ccc(Nc2c(F)cccc2Cl)c(CC(=O)O)c1,0.0553

# Test system: Staphylococcus aureus MW2 (mecA+)
# Experiment: normalized DsRed fluorescence (growth of mecA+ strain) (fraction of control range); higher = more growth of mecA+ strain
# Conditions: compound concentration: 150 uM; cefoxitin: subinhibitory; fluorescent label: DsRed
# Outline: as §1
row,SMILES,normalized DsRed fluorescence
1,NS(=O)(=O)c1cc2c(cc1Cl)NC(C(Cl)Cl)NS2(=O)=O (stereo not drawn),0.814
2,COC(c1ccccc1)(c1ccccc1)[C@H](Oc1nc(C)cc(C)n1)C(=O)O [Ambrisentan],0.281
3,COc1cc2nccc(Oc3ccc(NC(=O)C4(C(=O)Nc5ccc(F)cc5)CC4)cc3)c2cc1OC [Cabozantinib malate],0.686
4,Cc1ncc([N+](=O)[O-])n1CC(O)CCl (stereo not drawn),0.705
5,C[C@]12CCC(=O)C=C1CC[C@@H]1[C@@H]2[C@@H](O)C[C@@]2(C)[C@H]1CC[C@]2(O)C(=O)CO,0.562
6,CC1CCC(NC(=O)N(CCCl)N=O)CC1 (stereo not drawn),0.439
7,Clc1cccc(Cl)c1NC1=NCCN1,0.663
8,CC(C)NCC(O)COc1cccc2ccccc12 (stereo not drawn),1.24
9,CN1CCCCC1CCN1c2ccccc2Sc2ccc([S+](C)[O-])cc21 (stereo not drawn),1.16
10,Cc1c2oc3c(C)ccc(C(=O)N[C@@H]4C(=O)N[C@H](C(C)C)C(=O)N5CCC[C@H]5C(=O)N(C)CC(=O)N(C)[C@@H](C(C)C)C(=O)O[C@@H]4C)c3nc-2c(C(=O)N[C@@H]2C(=O)N[C@H](C(C)C)C(=O)N3CCC[C@H]3C(=O)N(C)CC(=O)N(C)[C@@H](C(C)C)C(=O)O[C@@H]2C)c(N)c1=O,0.0533
11,CCc1ccc(CCOc2ccc(CC3SC(=O)NC3=O)cc2)nc1 (stereo not drawn),0.952
12,S=P(N1CC1)(N1CC1)N1CC1,0.86
13,OC(CCN1CCCCC1)(c1ccccc1)C1CC2C=CC1C2 (stereo not drawn) [Biperiden hydrochloride],0.714
14,Cc1ncc(C[n+]2csc(CCO)c2C)c(N)n1,1.23
15,Cn1cnc([N+](=O)[O-])c1Sc1ncnc2[nH]cnc12,1.03
16,CN1C2CCCC1CC(NC(=O)c1nn(C)c3ccccc13)C2 (stereo not drawn),0.441
17,Nc1ccc(C(=O)NCC(=O)O)cc1,0.671
18,CN(C)CCC[C@@]1(c2ccc(F)cc2)OCc2cc(C#N)ccc21,0.762
19,S=c1[nH]cnc2nc[nH]c12,0.762
20,CN(C)CCOC(C)(c1ccccc1)c1ccccn1 (stereo not drawn),0.892

row,SMILES,normalized DsRed fluorescence
1,CO[C@@]1(NC(=O)CSCC#N)C(=O)N2C(C(=O)O)=C(CSc3nnnn3C)CS[C@@H]21,0.711
2,O=C(O)CCC(=O)Nc1ccc(S(=O)(=O)Nc2nccs2)cc1,1.01
3,CC(C)(C)NCC(O)c1ccc(O)c(CO)c1 (stereo not drawn) [Salbutamol sulfate (Albuterol)],0.695
4,Cc1cn(-c2cc(NC(=O)c3ccc(C)c(Nc4nccc(-c5cccnc5)n4)c3)cc(C(F)(F)F)c2)cn1 [Nilotinib (AMN-107)],0.566
5,CC(=O)O[C@H]1C[C@@H]2CC[C@@H]3[C@H](CC[C@@]4(C)[C@H]3C[C@H]([N+]3(C)CCCCC3)[C@@H]4OC(C)=O)[C@@]2(C)C[C@@H]1N1CCCCC1,0.572
6,"Cc1cn([C@@H]2C[C@@H](O)[C@H](CO)O2)c(=O)[nH]c1=O [Telbivudine (Sebivo, Tyzeka)]",0.951
7,CC[C@@H]1C(=O)OC[C@@H]1Cc1cncn1C,0.892
8,COC(=O)C1=C(C)NC(C)=C(C(=O)OC)C1c1ccccc1[N+](=O)[O-],0.832
9,CCCCC1C(=O)N(c2ccccc2)N(c2ccc(O)cc2)C1=O (stereo not drawn),0.377
10,CC(C)CN(C[C@@H](O)[C@H](Cc1ccccc1)NC(=O)O[C@H]1CCOC1)S(=O)(=O)c1ccc(N)cc1 [Amprenavir (Agenerase)],0.506
11,C[n+]1ccccc1C=NO,0.637
12,CC(C)(C(=O)O)c1ccc(C(O)CCCN2CCC(C(O)(c3ccccc3)c3ccccc3)CC2)cc1 (stereo not drawn),1.03
13,CCCC(=O)Nc1ccc(OCC(O)CNC(C)C)c(C(C)=O)c1 (stereo not drawn),0.62
14,C=C1CC[C@H](O)C/C1=C/C=C1\CCC[C@]2(C)[C@@H]([C@H](C)CCCC(C)(C)O)CC[C@@H]12 [Calcifediol],0.65
15,O=C(Oc1ccccc1C(=O)O)c1ccccc1O,0.236
16,Nc1cc(N2CCCCC2)nc(N)[n+]1[O-],0.731
17,COC(=O)N[C@H](C(=O)N1CCC[C@H]1c1ncc(-c2ccc(-c3ccc(-c4cnc([C@@H]5CCCN5C(=O)[C@@H](NC(=O)OC)C(C)C)[nH]4)cc3)cc2)[nH]1)C(C)C,0.788
18,CN1CCc2cccc3c2[C@H]1Cc1ccc(O)c(O)c1-3,0.543
19,Cc1ccc(Nc2c(F)cccc2Cl)c(CC(=O)O)c1,0.183
